The values below come from PubChem BioAssay AID1259415 (National Center for Advancing Translational Sciences (NCATS), 2018).

Molecules are shown by their SMILES. Several values for one entry are separate records, joined by “and”; a condition that tells them apart may be missing. Equal values may be shown once. Among all 410,000 compounds or so, about 18,000 (4.4%) were called active. Another 7% or so got no clear call; they are omitted. Rule as the data show it: active = activity change below about -60%; inconclusive = no clear call, values can overlap the other calls; inactive = above about -39%. The list comes from a sample in which actives are over-represented; it also holds similar structures and randomly drawn compounds. Some structures have more than one record in an assay (separate samples or runs), and their calls can disagree.
% is scaled to controls: 0 for no effect and ±100 for the full control effect.

This test can be described thus: qHTS Assay for inhibitors of the human cytomegalovirus (HCMV). Conditions: HFF cells, HCMV-luciferase reporter, 72 h; at 57.5 µM; stronger effect = lower value. In a few lines:
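Screen run at 2 compound doses on HFFs infected with reporter HCMV, MOI 1 PFU/cell. Luciferase activity from cell lysates at 72 h post infection gave inhibition relative to buffer-only and Salinomycin wells.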
In the case of `Cc1ccc(-n2cnc3cc(C(=O)NCCC4=CCCCC4)ccc32)cc1Cl`, the activity change, negative = inhibition was -19.6% (inactive).
In the case of `Cc1cc(C(=O)CSc2nc(N)cc(=O)[nH]2)c(C)n1-c1cccc(F)c1` it was -80.8% (active); in that of `CC(C)(C)c1ccc(C(CC(=O)O)NS(=O)(=O)Cc2ccccc2)cc1` (stereo unspecified), 30.5% (inactive); in that of `CCc1nnc(NC(=O)C2CCN(C(=O)c3ccccc3C)CC2)s1`, 17.6% (inactive).
In the case of `N#C[C@]1(S(=O)(=O)c2ccccc2)C[C@@H]2ON=C(c3cccc(Br)c3)[C@@H]2C1` it was -79.5% (active); in that of `C=C(C)CSc1nc(N)c2c3c(sc2n1)CCC3`, 31.9% (inactive).
The result for `O=C(COc1cccnc1[N+](=O)[O-])Nc1ccc(Cl)cc1F` reads 9.57% (inactive); that for `Cc1c(Cl)cccc1-c1ccc(CNCCCSc2nnnn2C)o1`, -0.502% (inactive).
`COc1ccccc1N(CC(=O)Nc1c(C)n(C)n(-c2ccccc2)c1=O)S(=O)(=O)c1ccccc1`: the activity change, negative = inhibition is -32% (inactive).
Consider `CCOc1ccc(-n2cnc3c(=O)[nH]c(N)nc32)cc1`, for which the activity change, negative = inhibition is 29.7% (inactive).
In the case of `Oc1cccc(/C=N/Nc2ccc(Cl)nn2)c1O` it was -95.1% (active); in that of `O=C(O)c1ccc(Cn2cnc3c(=S)nc[nH]c32)cc1`, 1.65% (inactive); in that of `CCC(=O)N(Cc1cc2ccccc2[nH]c1=O)c1ccc(OC)cc1`, 18.3% (inactive).
The result for `COc1ccc(NC(=O)CN2C(=O)C(c3ccccc3)=NC23CCCCCC3)cc1OC` reads -13.9% (inactive); that for `COc1ccccc1NC(=O)C1=C(C)Nc2nc(SCC(=O)c3ccc(C)cc3)nn2C1c1ccccc1C` (stereo unspecified), -1.97% (inactive).
In the case of `CC(CCCc1ccccc1)NC(=O)c1nn(-c2ccc(Cl)cc2)nc1CO` (stereo unspecified) it was -5.56% (inactive); in that of `O=C(Nc1ccc2c(c1)OCCO2)C1c2ccccc2OCC(=O)N1Cc1ccccn1` (stereo unspecified), 3.21% (inactive).
In the case of `CCc1cnc2c(c1SCC(=O)c1ccccc1)c(=O)n(C)c(=O)n2C`, the activity change, negative = inhibition was -3.48% (inactive).
The result for `Nc1ccc(-c2sc(N)nc2-c2ccccc2)cc1` reads -103% (active); that for `Cc1cc([N+](=O)[O-])c(NC2CCCCC2)c([N+](=O)[O-])c1`, -18.1% (inactive); that for `Cc1nc2ccccn2c(=O)c1NC(=O)c1c(F)cccc1F`, -14.4% (inactive).
In the case of `COCCCNC(=O)[C@H]1N2C(=O)c3ccccc3C2SC1(C)C` (stereo partly specified) it was 36.2% (inactive); in that of `Cc1ccc(S(=O)(=O)c2cn(Cc3ccccc3)c3cc(N4CCCC4)c(F)cc3c2=O)c(C)c1`, 10.5% (inactive).
The result for `COc1ccc(NC(=O)NC(C)c2c(-n3cccc3)sc(C)c2C)cc1OC` (stereo unspecified) reads -77.2% (active).
Turning to `CC(=O)N/C(=N/c1nc(C)cc(C)n1)Nc1ccc(F)cc1F`, the activity change, negative = inhibition was -32.1% (inactive).
The result for `COc1ccc(-c2noc(CCC(=O)N(C)c3ccccc3C)n2)cc1` reads -35.9% (inactive); that for `COc1ccc(NC(=O)C2CCC(CNS(=O)(=O)c3csc(C(N)=O)c3)CC2)cc1OC` (stereo unspecified), -65.3% (active).
In the case of `O=C(OCc1ccccc1)c1ccc(O)cc1` it was 17.9% (inactive).
The result for `Cc1cc(Br)ccc1NC(=S)NC1CCCC1` reads -24.2% (inactive).
In the case of `O=C(CCc1ccc(S(=O)(=O)N2CCOCC2)cc1)OCC(=O)c1ccc(Br)cc1`, the activity change, negative = inhibition is 49% (inactive).
For the compound `O=C(C[C@H]1CC[C@H]2[C@@H](COC[C@H](O)CN2C(=O)c2ccccn2)O1)N1CCN(c2ccccc2)CC1`, the activity change, negative = inhibition was -65.2% (active).
In the case of `Cc1ccc(CN2CCCn3nc(C(=O)NCc4ccccc4Cl)cc3C2=O)cc1` it was -16.2% (inactive).
In the case of `COc1ccc(F)c(-c2nc(CN3CCC(c4ccccc4)CC3)c(C)o2)c1` it was -14% (inactive).
In the case of `O=S(=O)(NCC1CN(S(=O)(=O)c2ccc3c(c2)OCCO3)C1)c1c(F)cccc1F` it was -3.7% (inactive).
`CC1(Cc2cccc(C#N)c2)C(=O)Nc2ccc(-c3cccc(C(F)(F)F)c3)cc21` (stereo unspecified): the activity change, negative = inhibition is -96.6% (active).
The result for `Cc1ccccc1-c1nc(SCC(=O)N(C)c2ccccc2)c2c(=O)n(C)c(=O)n(C)c2n1` reads 27.2% (inactive); that for `Cc1cc(C)n(-c2nnc(N3CCN(c4ccccc4)CC3)nn2)n1`, -11.6% (inactive); that for `CCOc1cc(C(=O)NCCc2csc3nc(-c4ccc(C)cc4)nn23)cc(OCC)c1OCC`, -29.1% (inactive).
The result for `Cc1cccc(OCC(=O)NCCNC(=O)c2cccnc2)c1` reads -66.9% (active).
The result for `O=c1[nH]c(-c2ccccc2)cn1C1CCN(Cc2ccc(-c3nc4ccc(F)cc4nc3-c3ccccc3)cc2)CC1` reads 54.8% (inactive); that for `Cc1nnc(SCc2nc3ccccc3nc2C)s1`, 32.2% (inactive).
With `CC1=C(C(=O)OCC(C)C)C(c2ccc(OCc3ccccc3)cc2)N2C(=O)CCSC2=N1` (stereo unspecified), the activity change, negative = inhibition was 14.9% (inactive).
As for `CCOC(=O)c1cc2c(=O)n3ccccc3nc2n(CC(C)C)c1=NC(=O)c1c(-c2c(F)cccc2Cl)noc1C`, the activity change, negative = inhibition is -12.3% (inactive) and -65.2% (active).
The result for `CCOc1cc(C2C(C(=O)OC)=C(C)NC3=C2C(=O)c2ccccc23)ccc1O` (stereo unspecified) reads -8.78% (inactive); that for `Cc1ccc(S(=O)(=O)NCCC(=O)OCC(=O)N(C)c2ccccc2)cc1`, 2.56% (inactive).
The result for `Cc1cc(NS(=O)(=O)c2ccc(NC(=O)c3ccccc3C)cc2)nc(C)n1` reads -5.8% (inactive); that for `O=C(NC(=O)N1CCSCC1)c1c(Cl)cccc1Cl`, 7.68% (inactive); that for `O=C(NCc1ccco1)c1cccc(-c2ccc3nncn3c2)c1`, 15.7% (inactive).
The result for `Cc1cc(C)c(NC(=O)CN2CCCCCC2)c(C)c1` reads -39.4% (inactive).
Turning to `Cc1nc2nc(SCC(=O)N(Cc3ccccc3)C(C)C)nn2c(C)c1Cc1ccccc1Cl`, the activity change, negative = inhibition was -0.509% (inactive).
The result for `COc1ccc(Nc2ncnc3ccc(Br)cc23)c(OC)c1` reads -98.7% (active).
The result for `CCOC(=O)C1=C(c2ccccc2)O/C(=C(/C(=O)OC)C(F)(F)F)S1` reads 34.3% (inactive).
In the case of `COC(=O)C[C@@H]1C=C[C@@H](NC(=O)c2cccnc2)[C@@H](CO)O1` it was -9.71% (inactive).
Take `CC(C)CNC(=O)CC(c1ccccc1)c1c(O)ccc2ccccc12` (stereo unspecified): the activity change, negative = inhibition was 16% (inactive).
On to `Cc1cccc(N2CCN(C(=O)c3oc(=O)c4ccccc4c3-c3ccccc3)CC2)c1C`, for which the activity change, negative = inhibition is 4.74% (inactive).
In the case of `CCCCCn1c(=O)[nH]c2cc(C(=O)NCCN(C)CCCC)ccc2c1=O` it was -33.3% (inactive).
